# Measurements from paper PMC7862700, “An all-to-all approach to the identification of sequence-specific readers for epigenetic DNA modifications on cytosine”.
# What was measured:
# Assay in all cases: DAPPL (digital affinity profiling via proximity ligation, sequencing); 10 mM Tris-HCl pH 7.5, 50 mM NaCl, 1 mM DTT, 4% glycerol, room temperature, 30 min; GST-TFs on glutathione beads, 16-mer random dsDNA library, 0.1% formaldehyde crosslink after washing; high values mean tight binding
# [1] = target: T1, FEV (Homo sapiens, UniProt Q99581 1-238); conditions: protein: recombinant; tags: N-terminal GST; dsDNA, one strand shown
# T1 sequence: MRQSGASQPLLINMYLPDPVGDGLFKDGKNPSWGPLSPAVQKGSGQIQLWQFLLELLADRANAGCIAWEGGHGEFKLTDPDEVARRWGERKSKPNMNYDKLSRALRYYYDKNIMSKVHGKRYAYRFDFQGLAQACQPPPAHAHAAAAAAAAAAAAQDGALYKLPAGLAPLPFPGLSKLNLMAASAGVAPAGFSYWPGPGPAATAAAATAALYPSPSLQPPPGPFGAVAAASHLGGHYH
# In short: (§1)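 In yeast, human transcription factors were expressed with a GST fusion, then pulled down on glutathione beads and given DNA barcodes. Pooled with a tag-only sample, they were exposed to 200 nmole of a 16-mer random double-stranded DNA library (Tris/NaCl/DTT/glycerol buffer, room temperature, 30 min), washed, crosslinked with 0.1% formaldehyde, proximity-ligated using BsaI/T4 ligase for 1 h at 37 °C, PCR-amplified and read on an Illumina NextSeq500. Each hexamer's frequency of reads for a factor, divided by the matching frequency for the tag-only sample, gives the binding signal.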
# [2] = target: ETV5 (Homo sapiens, UniProt P41161 1-510); conditions: protein: recombinant; tags: N-terminal GST; dsDNA, one strand shown
# ETV5, sequence (P41161 whole entry): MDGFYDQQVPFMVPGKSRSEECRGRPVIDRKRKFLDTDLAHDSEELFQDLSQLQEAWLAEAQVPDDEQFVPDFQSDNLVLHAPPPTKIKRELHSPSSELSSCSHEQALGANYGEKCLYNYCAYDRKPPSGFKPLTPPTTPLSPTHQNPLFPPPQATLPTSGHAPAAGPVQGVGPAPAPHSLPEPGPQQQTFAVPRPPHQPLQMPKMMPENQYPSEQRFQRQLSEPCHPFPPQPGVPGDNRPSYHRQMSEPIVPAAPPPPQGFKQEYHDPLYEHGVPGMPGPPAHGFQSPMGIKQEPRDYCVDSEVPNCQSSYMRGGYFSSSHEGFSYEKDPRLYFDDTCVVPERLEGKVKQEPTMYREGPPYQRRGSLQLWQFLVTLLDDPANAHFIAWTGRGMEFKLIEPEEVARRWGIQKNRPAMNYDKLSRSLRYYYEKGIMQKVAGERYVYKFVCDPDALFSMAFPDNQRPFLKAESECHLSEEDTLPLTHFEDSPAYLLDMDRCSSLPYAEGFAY
# In short: as §1
# [3] = target: HSF1 (Homo sapiens, UniProt Q00613 1-529); conditions: protein: recombinant; tags: N-terminal GST; chain copies: 3; dsDNA, one strand shown
# HSF1, sequence (Q00613 whole entry): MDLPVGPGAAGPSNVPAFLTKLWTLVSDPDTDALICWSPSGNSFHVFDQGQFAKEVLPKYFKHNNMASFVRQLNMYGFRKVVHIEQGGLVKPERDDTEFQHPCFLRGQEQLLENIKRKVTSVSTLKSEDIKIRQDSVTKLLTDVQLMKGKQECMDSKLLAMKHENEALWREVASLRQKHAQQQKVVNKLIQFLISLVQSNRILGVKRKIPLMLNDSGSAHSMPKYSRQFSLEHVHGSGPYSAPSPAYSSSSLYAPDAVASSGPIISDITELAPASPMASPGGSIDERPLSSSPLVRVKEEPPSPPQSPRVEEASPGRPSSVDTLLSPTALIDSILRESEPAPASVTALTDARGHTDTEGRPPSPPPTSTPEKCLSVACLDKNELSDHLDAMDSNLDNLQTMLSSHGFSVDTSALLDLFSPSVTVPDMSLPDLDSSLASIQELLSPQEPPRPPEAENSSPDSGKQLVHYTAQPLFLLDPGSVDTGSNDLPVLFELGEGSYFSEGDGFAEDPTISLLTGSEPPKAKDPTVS
# In short: as §1
# [4] = target: T2, SPIC (Homo sapiens, UniProt Q8N5J4 1-248); conditions: protein: recombinant; tags: N-terminal GST; dsDNA, one strand shown
# T2 sequence: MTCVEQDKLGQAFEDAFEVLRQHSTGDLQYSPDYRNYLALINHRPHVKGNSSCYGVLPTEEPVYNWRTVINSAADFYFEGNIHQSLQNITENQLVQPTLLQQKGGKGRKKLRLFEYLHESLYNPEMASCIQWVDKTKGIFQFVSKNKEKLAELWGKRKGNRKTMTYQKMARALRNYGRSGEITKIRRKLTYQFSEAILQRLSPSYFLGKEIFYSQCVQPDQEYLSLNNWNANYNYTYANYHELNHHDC
# In short: as §1
# [5] = target: ELF4 (Homo sapiens, UniProt Q99607 1-663); conditions: protein: recombinant; tags: N-terminal GST; dsDNA, one strand shown
# ELF4, sequence (Q99607 whole entry): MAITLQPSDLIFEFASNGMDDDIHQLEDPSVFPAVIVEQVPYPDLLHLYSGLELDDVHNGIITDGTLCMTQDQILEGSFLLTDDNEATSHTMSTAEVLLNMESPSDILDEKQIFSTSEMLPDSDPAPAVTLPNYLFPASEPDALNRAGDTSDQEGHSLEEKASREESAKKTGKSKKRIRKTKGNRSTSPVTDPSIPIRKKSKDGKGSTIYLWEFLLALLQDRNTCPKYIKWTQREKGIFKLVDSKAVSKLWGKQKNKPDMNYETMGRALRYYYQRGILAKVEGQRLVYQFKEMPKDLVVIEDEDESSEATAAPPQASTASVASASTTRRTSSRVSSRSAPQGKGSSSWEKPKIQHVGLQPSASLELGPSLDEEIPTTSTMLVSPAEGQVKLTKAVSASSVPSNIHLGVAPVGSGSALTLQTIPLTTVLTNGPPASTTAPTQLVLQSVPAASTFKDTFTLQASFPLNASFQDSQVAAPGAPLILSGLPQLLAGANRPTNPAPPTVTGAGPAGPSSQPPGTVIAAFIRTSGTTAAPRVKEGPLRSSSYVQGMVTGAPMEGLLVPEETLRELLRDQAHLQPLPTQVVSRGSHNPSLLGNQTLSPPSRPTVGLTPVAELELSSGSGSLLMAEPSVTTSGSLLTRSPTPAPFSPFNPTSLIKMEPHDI
# In short: as §1
# [6] = target: T3, ELK4 (Homo sapiens, UniProt P28324-2 1-405); conditions: protein: recombinant; tags: N-terminal GST; dsDNA, one strand shown
# T3 sequence: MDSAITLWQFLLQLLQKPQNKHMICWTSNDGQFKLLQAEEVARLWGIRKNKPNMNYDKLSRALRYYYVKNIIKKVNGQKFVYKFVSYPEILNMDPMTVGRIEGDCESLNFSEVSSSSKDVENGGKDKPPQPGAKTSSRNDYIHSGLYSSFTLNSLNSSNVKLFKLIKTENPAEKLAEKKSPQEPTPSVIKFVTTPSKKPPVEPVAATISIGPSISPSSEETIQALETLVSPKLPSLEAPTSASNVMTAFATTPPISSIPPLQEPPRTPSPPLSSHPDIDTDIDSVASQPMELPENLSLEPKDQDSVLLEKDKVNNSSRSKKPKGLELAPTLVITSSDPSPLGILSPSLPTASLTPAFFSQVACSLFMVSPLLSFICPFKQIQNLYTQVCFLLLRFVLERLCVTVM
# In short: as §1
# [7] = target: T4, ETV2 (Homo sapiens, UniProt O00321 1-342); conditions: protein: recombinant; tags: N-terminal GST; dsDNA, one strand shown
# T4 sequence: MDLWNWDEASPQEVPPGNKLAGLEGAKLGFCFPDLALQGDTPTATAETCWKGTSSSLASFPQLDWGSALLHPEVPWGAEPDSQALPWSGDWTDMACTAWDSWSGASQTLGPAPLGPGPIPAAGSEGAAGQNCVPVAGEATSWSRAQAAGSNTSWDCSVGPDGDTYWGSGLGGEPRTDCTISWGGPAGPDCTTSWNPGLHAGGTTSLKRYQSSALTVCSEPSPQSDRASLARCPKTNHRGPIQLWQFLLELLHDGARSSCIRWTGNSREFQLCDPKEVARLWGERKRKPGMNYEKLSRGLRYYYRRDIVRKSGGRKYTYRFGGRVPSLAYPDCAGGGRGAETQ
# In short: as §1
# [8] = target: T5, ELF3 (Homo sapiens, UniProt P78545 1-371); conditions: protein: recombinant; tags: N-terminal GST; dsDNA, one strand shown
# T5 sequence: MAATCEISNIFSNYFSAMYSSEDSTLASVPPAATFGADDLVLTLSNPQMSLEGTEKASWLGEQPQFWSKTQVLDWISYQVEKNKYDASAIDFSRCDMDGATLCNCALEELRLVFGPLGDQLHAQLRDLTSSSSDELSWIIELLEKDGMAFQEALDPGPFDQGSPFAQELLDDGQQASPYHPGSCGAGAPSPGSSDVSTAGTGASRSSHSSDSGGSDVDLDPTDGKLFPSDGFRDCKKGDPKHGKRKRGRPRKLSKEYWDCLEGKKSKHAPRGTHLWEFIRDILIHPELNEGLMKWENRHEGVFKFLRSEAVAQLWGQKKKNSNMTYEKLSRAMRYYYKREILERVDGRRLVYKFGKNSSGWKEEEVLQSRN
# In short: as §1
# [9] = target: CRX (Homo sapiens, UniProt O43186 1-299); conditions: protein: recombinant; tags: N-terminal GST; dsDNA, one strand shown
# CRX, sequence (O43186 whole entry): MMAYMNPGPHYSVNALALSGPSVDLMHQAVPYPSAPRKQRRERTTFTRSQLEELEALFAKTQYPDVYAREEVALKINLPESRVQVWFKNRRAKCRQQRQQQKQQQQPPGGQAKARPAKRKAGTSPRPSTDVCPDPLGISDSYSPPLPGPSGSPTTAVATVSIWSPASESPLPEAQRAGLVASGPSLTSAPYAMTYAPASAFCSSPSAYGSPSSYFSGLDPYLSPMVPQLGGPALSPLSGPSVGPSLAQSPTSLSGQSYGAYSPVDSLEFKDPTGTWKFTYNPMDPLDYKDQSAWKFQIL
# In short: as §1
# [10] = target: ETV1 (Homo sapiens, UniProt P50549 1-477); conditions: protein: recombinant; tags: N-terminal GST; dsDNA, one strand shown
# ETV1, sequence (P50549 whole entry): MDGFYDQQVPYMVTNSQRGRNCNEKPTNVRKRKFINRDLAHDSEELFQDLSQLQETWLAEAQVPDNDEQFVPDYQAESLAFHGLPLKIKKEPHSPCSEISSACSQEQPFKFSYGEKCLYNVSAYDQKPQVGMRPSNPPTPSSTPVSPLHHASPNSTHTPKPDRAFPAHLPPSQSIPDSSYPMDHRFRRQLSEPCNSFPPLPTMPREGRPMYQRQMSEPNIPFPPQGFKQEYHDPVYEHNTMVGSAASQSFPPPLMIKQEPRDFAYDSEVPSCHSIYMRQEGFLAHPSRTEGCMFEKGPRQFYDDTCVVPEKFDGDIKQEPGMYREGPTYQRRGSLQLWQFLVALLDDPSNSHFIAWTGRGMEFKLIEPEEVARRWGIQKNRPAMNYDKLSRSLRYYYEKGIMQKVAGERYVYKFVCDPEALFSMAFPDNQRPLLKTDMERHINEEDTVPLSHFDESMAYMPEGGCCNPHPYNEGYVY
# In short: as §1
# [11] = target: T6, ERF (Homo sapiens, UniProt P50548 1-548); conditions: protein: recombinant; tags: N-terminal GST; dsDNA, one strand shown
# T6 sequence: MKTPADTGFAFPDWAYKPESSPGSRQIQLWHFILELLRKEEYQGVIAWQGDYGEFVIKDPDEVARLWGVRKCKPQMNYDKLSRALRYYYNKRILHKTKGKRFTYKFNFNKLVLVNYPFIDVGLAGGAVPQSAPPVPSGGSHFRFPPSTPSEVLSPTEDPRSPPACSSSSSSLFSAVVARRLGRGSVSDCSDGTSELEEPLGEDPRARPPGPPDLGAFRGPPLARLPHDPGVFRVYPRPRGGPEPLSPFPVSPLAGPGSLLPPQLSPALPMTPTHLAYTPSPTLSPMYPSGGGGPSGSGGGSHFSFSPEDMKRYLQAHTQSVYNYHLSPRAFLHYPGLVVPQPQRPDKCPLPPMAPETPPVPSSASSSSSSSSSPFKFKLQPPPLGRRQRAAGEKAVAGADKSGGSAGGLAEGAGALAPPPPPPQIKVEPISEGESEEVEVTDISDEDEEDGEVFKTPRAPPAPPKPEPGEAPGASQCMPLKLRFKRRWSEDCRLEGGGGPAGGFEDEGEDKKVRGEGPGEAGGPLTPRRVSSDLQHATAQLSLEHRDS
# In short: as §1
# [12] = target: T7, ETV3L (Homo sapiens, UniProt Q6ZN32 1-361); conditions: protein: recombinant; tags: N-terminal GST; dsDNA, one strand shown
# T7 sequence: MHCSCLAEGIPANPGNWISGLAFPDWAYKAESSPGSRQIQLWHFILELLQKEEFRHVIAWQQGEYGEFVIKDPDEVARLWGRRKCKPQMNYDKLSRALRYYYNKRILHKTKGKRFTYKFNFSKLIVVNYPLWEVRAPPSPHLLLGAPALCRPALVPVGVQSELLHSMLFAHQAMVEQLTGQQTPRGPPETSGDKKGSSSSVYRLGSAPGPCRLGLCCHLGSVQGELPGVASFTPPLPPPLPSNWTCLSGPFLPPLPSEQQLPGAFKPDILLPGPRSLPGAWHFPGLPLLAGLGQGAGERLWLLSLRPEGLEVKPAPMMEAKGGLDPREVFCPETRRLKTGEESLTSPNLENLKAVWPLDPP
# In short: as §1
# [13] = target: T8, ETS2 (Homo sapiens, UniProt P15036 1-469); conditions: protein: recombinant; tags: N-terminal GST; dsDNA, one strand shown
# T8 sequence: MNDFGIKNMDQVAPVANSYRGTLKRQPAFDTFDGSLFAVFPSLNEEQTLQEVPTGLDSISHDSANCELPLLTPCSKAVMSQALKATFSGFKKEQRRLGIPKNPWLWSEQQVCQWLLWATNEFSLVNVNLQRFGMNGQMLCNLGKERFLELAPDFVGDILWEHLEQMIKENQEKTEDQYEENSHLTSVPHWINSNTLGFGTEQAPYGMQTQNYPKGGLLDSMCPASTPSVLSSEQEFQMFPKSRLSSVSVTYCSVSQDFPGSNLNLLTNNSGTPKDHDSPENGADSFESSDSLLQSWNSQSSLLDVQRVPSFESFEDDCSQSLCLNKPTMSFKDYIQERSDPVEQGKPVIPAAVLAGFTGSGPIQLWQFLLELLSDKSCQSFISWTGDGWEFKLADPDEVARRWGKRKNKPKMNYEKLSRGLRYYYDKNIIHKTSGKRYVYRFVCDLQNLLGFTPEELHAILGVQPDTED
# In short: as §1
# [14] = target: T9, SPDEF (Homo sapiens, UniProt O95238 1-335); conditions: protein: recombinant; tags: N-terminal GST; dsDNA, one strand shown
# T9 sequence: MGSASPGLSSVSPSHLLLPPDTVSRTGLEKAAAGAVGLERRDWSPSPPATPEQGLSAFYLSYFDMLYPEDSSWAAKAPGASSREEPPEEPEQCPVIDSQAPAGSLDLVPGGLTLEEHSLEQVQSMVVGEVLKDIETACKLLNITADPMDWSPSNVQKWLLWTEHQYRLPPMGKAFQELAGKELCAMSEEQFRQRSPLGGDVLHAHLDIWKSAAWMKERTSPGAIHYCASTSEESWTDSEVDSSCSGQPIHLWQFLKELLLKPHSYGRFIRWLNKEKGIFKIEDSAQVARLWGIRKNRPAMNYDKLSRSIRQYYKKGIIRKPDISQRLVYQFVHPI
# In short: as §1
# [15] = target: T10, ETV7 (Homo sapiens, UniProt Q9Y603 1-341); conditions: protein: recombinant; tags: N-terminal GST; dsDNA, one strand shown
# T10 sequence: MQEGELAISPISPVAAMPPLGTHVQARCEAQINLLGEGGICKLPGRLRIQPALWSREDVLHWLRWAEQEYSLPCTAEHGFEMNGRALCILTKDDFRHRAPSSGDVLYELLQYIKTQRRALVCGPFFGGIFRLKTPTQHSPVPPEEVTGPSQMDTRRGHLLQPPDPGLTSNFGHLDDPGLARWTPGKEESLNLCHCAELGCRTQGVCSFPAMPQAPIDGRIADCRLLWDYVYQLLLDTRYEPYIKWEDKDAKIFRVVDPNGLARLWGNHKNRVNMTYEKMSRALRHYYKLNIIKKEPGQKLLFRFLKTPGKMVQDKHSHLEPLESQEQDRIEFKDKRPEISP
# In short: as §1
# [16] = target: T11, ELF5 (Homo sapiens, UniProt Q9UKW6-2 1-255); conditions: protein: recombinant; tags: N-terminal GST; dsDNA, one strand shown
# T11 sequence: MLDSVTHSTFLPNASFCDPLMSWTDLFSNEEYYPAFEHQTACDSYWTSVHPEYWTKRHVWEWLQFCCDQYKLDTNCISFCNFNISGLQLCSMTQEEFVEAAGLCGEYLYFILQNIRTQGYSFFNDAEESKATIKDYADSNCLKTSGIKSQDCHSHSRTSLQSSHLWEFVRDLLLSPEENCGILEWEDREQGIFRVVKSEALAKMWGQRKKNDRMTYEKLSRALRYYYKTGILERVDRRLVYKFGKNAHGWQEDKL
# In short: as §1
# [17] = target: T12, ETV3 (Homo sapiens, UniProt P41162-2 1-143); conditions: protein: recombinant; tags: N-terminal GST; dsDNA, one strand shown
# T12 sequence: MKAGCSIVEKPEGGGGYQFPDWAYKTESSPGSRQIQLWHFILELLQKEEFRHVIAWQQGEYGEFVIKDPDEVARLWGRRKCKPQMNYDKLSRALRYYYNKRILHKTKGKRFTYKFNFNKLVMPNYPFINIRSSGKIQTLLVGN
# In short: as §1
# [18] = target: ETV6 (Homo sapiens, UniProt P41212 1-452); conditions: protein: recombinant; tags: N-terminal GST; dsDNA, one strand shown
# ETV6, sequence (P41212 whole entry): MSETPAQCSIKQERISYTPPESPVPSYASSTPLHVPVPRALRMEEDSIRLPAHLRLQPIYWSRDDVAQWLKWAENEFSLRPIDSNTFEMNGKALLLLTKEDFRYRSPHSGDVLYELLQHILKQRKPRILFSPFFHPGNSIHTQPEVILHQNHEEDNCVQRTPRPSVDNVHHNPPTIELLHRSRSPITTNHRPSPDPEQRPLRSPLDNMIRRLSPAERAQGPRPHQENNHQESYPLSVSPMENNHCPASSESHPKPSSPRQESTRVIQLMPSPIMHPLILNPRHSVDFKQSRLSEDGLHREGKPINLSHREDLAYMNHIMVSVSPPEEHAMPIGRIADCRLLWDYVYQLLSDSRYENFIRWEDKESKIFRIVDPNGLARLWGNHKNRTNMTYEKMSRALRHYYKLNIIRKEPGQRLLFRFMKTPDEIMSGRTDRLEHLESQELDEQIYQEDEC
# In short: as §1
sequence,measurement,setting,value
CCTTTG,binding signal,[1],"1.31 fold enrichment (6-mer frequency, TF over GST control)"
same,binding signal,[2],"1.3 fold enrichment (6-mer frequency, TF over GST control)"
same,binding signal,[3],"1.21 fold enrichment (6-mer frequency, TF over GST control)"
same,binding signal,[4],"1.38 fold enrichment (6-mer frequency, TF over GST control)"
same,binding signal,[5],"1.36 fold enrichment (6-mer frequency, TF over GST control)"
same,binding signal,[6],"1.19 fold enrichment (6-mer frequency, TF over GST control)"
same,binding signal,[7],"1.24 fold enrichment (6-mer frequency, TF over GST control)"
same,binding signal,[8],"1.27 fold enrichment (6-mer frequency, TF over GST control)"
same,binding signal,[9],"1.09 fold enrichment (6-mer frequency, TF over GST control)"
same,binding signal,[10],"1.42 fold enrichment (6-mer frequency, TF over GST control)"
same,binding signal,[11],"1.24 fold enrichment (6-mer frequency, TF over GST control)"
same,binding signal,[12],"1.32 fold enrichment (6-mer frequency, TF over GST control)"
same,binding signal,[13],"1.32 fold enrichment (6-mer frequency, TF over GST control)"
same,binding signal,[14],"1.22 fold enrichment (6-mer frequency, TF over GST control)"
same,binding signal,[15],"1.33 fold enrichment (6-mer frequency, TF over GST control)"
same,binding signal,[16],"1.31 fold enrichment (6-mer frequency, TF over GST control)"
same,binding signal,[17],"1.34 fold enrichment (6-mer frequency, TF over GST control)"
same,binding signal,[18],"1.17 fold enrichment (6-mer frequency, TF over GST control)"
